# This is one part of a sample in which hits are shown more often than they occur.
# AID inhibitor: activation induced cytidine deaminase inhibition; Potency, µM (top dose mostly 115 µM), usual class: inhibitors; hit rate 0.32% among 91,000; AID 1347428; AID deamination FRET fluorescence, UDG-coupled, 4 h; further: potency means the concentration at half of the fitted maximal effect; on the % scale 0 is the no-effect control and ±100 the full control effect; nearly all actives have a fitted effect of over 25% in size
# Target sequence (Q9GZX7 whole entry, looked up): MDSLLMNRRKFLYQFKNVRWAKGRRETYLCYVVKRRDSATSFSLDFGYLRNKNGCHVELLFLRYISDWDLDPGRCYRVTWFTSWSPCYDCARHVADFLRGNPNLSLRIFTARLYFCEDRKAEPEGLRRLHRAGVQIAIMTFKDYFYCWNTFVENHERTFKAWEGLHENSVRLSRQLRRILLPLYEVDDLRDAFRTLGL
# DRV1 agonist: agonists of human resolvin D1 receptor DRV1 (GPR32); O75388; CHO-K1 GPR32 beta-arrestin PathHunter luminescence, 90 min; zero percent set by DMSO-only wells; activation, % at 76.9 µM; hit rate 2.5% among 48,000; AID 1346428;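 active means activation of at least 60% and not above a set upper limit, about 1 call in 100 departs from these limits; inconclusive means activation of 40% to 60%, or above that upper limit; inactive means activation under 40%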; further: 0% is about no effect
# Target sequence (O75388 whole entry, looked up): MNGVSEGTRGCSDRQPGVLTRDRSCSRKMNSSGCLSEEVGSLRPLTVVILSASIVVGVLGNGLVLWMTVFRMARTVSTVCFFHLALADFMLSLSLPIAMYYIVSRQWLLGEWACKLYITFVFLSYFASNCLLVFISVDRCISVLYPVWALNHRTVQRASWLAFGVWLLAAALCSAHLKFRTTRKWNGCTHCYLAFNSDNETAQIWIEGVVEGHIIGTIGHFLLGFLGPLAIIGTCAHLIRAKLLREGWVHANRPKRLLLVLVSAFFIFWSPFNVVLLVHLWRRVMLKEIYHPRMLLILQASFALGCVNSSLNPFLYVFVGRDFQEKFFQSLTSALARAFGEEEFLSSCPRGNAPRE
#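 GPR32 activation in stably transfected CHO-K1 cells, detected as beta-arrestin recruitment by enzyme-fragment complementation. Compound exposure: 90 min, 37 °C.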
# UDG counter: blocks uracil-DNA glycosylase in AID counter-screen | FRET deamination/UDG coupled assay, UDG read, 4 h | Potency, µM (titrated, usually from 115 µM), inactives show top-dose activity change, negative = inhibition, most hits filed as inhibitors | hit rate 0.14% among 91,000 | AID 1347430; further: potency means the concentration at half of the fitted maximal effect; on the % scale 0 is the no-effect control and ±100 the full control effect; nearly all actives have a fitted effect of over 65% in size
# * = called active by the depositor; i = inactive; ? = inconclusive; . = not tested or not shown; ! = not active in a repeat; [ ] = dose if it differs, or a comment. Unless noted, the call rests on the fitted dose curve; in most records, active means well fitted curve in the direction sought with a large enough effect; inconclusive means small, poorly fitted or top-dose-only effect, or another doubt; inactive means no such curve, though single readings can be large; an effect the other way counts as inactive or inconclusive.
SMILES,AID inhibitor,DRV1 agonist,UDG counter
CCOc1ccc(-c2nnc(SCC(=O)c3ccc(F)cc3)n2-c2ccccc2)cc1,i,-12.0,-17.2%
Fc1ccccc1CNC(=S)NCCc1ccccc1,i,.,-10.7%
Cc1ccc(NC(=O)CCNS(=O)(=O)c2cccc3nsnc23)cc1,i,-24.8,16.7%
O=C(COC(=O)c1ccc(N2CCCC2=O)cc1)c1ccc2c(c1)CCCC2,i,.,-3.6%
CC(Nc1ccc(N)cc1Cl)c1ccccc1 (configuration not stated),i,.,4.9%
CCCCCC(=O)Nc1ccc(NC(=O)c2cc3ccccc3o2)c(OC)c1,i,120.8*,-29.8%
Cc1ccc(CSC2=Nc3ccccc3C3=NC(CCC(=O)NCc4cccs4)C(=O)N23)cc1 (configuration not stated),89.1µM*,-18.4,-1.3%
Cc1cccc(N2CCN(C(=O)Cn3c(=O)c4cccn4c4ccc(F)cc43)CC2C)c1 (configuration not stated),i,-37.3,-1.8%[57.5 µM]
NC(=O)CNS(=O)(=O)c1ccc(C(=O)O)cc1,i,.,5.0%
CC(C)Oc1ccc(CNC(=O)C2CCCCN2S(=O)(=O)c2ccc(F)cc2)cc1 (configuration not stated),?,-4.4,89.1µM*
COc1cc(OC)c(NC(c2nnc(-c3ccccc3)o2)c2ccc(F)cc2Cl)cc1Cl (configuration not stated),i,-26.6,-7.7%
Cc1ccc(C)c(N2CCN(C(=O)CCNS(=O)(=O)c3ccc4c(c3)CCN4C(=O)C3CC3)CC2)c1,i,48.7,-3.9%
CCN(C(=O)c1ccc2[nH]c(C)c(C)c2c1)C1CCS(=O)(=O)C1 (configuration not stated),i,.,-0.2%
COc1cccc(CNC(=O)C2CCC(CNS(=O)(=O)c3ccc(Br)s3)CC2)c1 (configuration not stated),i,19.9,-19.5%[57.5 µM]
O=C(N/N=C/c1ccccc1C(F)(F)F)C1CC1,i,.,-5.2%
Cc1cccc(-c2nc3c4ccccc4n(CC(=O)Nc4cccc(F)c4)c(=O)n3n2)c1,i,75.6*,-13.7%[57.5 µM]
Cc1cccc(N2CCN(C(=O)CCCn3c(=O)[nH]c4ccsc4c3=O)CC2)c1C,i,19.0,-4.1%
O=C(Nc1ccccc1C(F)(F)F)C1CCN(c2nnc(-n3cccc3)s2)CC1,i,-6.9,-0.5%
Cc1ccc(OCC(O)Cn2nc(-c3ccc(F)cc3)oc2=O)cc1 (configuration not stated),i,.,-4.2%
CC(C)Oc1ccc(CNC(=O)Nc2ccc3c(c2)N(C)C(=O)c2ccccc2S3)cc1,?,-15.1,-14.3%[57.5 µM]
O=S(=O)(NCc1nc2ccccc2s1)c1cccs1,i,.,-3.4%
O=C(O)CCCCCCCC(=O)O,i,7.1,7.1%
CCN(CC)c1ncnc2c1cnn2-c1cc(Cl)ccc1C,i,71.6*,0.0%
CCC(=O)N1CCc2cc(S(=O)(=O)CCC(=O)Nc3ccc(OC(F)(F)F)cc3)ccc21,i,65.4*,10.1%
COc1ccc2c(CNCCc3ccco3)c(C(=O)O)n(Cc3ccc(F)cc3)c2c1,i,33.4,4.1%
SMILES,AID inhibitor,DRV1 agonist,UDG counter
c1cn(CCCNCC2CCCCC2)cn1,i,.,-2.1%
O=C(NCCc1ccccc1)c1c[nH]c2ccc(S(=O)(=O)Nc3ccc(F)cc3F)cc2c1=O,i,100.0*,-10.6%[57.5 µM]
CCCCn1c(=N)n(CCCOc2ccc(F)cc2)c2ccccc21,?,76.0*,-13.6%
Cc1cccc(N2CCN(C(=O)C3CCN(S(=O)(=O)c4c(C)noc4C)CC3)CC2C)c1 (configuration not stated),i,108.5*,-1.2%
CCCCN(CC)c1nc(-c2ccc([N+](=O)[O-])cc2)nc2ccccc12,i,.,-9.1%
COc1cc2nc(N3CCN(C(=O)C4COc5ccccc5O4)CC3)nc(N)c2cc1OC (configuration not stated),i,108.5*!,-3.5%
Cc1ccc(OCC(=O)Nc2ccc3[nH]c(=O)sc3c2)cc1,i,?,-3.0%
CCCn1c(=O)n(CC(=O)NCc2nnc3n2CCCCC3)c2ccccc21,i,.,-2.2%
Cc1ccc(C2Cc3ccccc3N2)cc1 (configuration not stated),i,.,-10.2%
COc1ccccc1N1CCN(c2ncnc3c2nc2n3CCCC2)CC1,i,63.5*,2.3%
CN(c1ccccc1)S(=O)(=O)c1nnc(NC(=O)c2ccco2)s1,i,92.8*,27.8%
Cc1nc2scc(C)n2c(=O)c1S(=O)(=O)Nc1ccc(N2CCN(S(C)(=O)=O)CC2)cc1,i,79.6*,2.7%
CCC/C=C(/CC)C[N+]1(C)CCCCC1,i,.,-6.4%
O=C(CC1N=C2c3ccccc3N=C(SCc3cccc(Cl)c3)N2C1=O)NC1CCCCC1 (configuration not stated),?,-30.8,?
O=C(Nc1ccc2nc(SCCOc3ccccc3)sc2c1)c1cccs1,i,-2.8,-11.7%
CC(C)NC(=O)C(C)ONC(=O)c1cccc(C(F)(F)F)c1 (configuration not stated),i,.,0.9%
CCN(CC)CCOc1ccc(/C(=C(\Cl)c2ccccc2)c2ccccc2)cc1,.,91.0*,.
CC1CCCCN1S(=O)(=O)c1cc2c3c(c1)CC(=O)N3CCC2 (configuration not stated),?,-30.6,89.1µM*
COc1ccc2[nH]cc(CCNC(C)=O)c2c1,i,2.4,1.1%
Cc1nc(-c2cccc(F)c2)sc1CCNC(=O)C1CCCC1,i,.,-0.9%
CCn1c(CC(=O)Nc2ccccc2F)nnc1SCC(=O)Nc1ccccc1F,i,.,-7.4%
CCCCN(CCCC)c1nc(-c2ccccc2)nc2ccccc12,i,110.4*,-22.1%
O=C(CC1N=C2c3ccccc3N=C(SCc3ccccc3Cl)N2C1=O)NC1CCCCC1 (configuration not stated),i,-20.3,89.1µM*
CCCc1cc(=O)[nH]c(Nc2ccc(O)cc2C)n1,i,0.5,0.0%
S=C(NC(=NC=C(Cl)Cl)c1ccc(Cl)cc1)Nc1ccc(Cl)cc1,i,.,-11.5%
SMILES,AID inhibitor,DRV1 agonist,UDG counter
Cc1cc(C)c2c(=O)cc(CSc3nnc(-c4cccc(F)c4)n3C)[nH]c2c1,i,.,-1.7%
CC(=O)N1CCc2c(sc3c2c(=O)n(Cc2ccccc2)c(=O)n3Cc2ccccc2F)C1,?,-21.8,-18.0%
COc1ccc(-c2nnc(Nc3ccc(OCC(N)=O)cc3)c3ccccc23)cc1,i,9.6,?
CCOC(=O)c1cnc2c(ccc3ccccc32)c1Nc1ccccc1OC,i,85.0*,-5.7%[57.5 µM]
Cc1cc(-n2c(C)cc(C(=O)CSc3nnc(COc4ccccc4Cl)n3C)c2C)no1,i,.,-12.7%
CC(C)=CCS(=O)(=O)Cc1cccc2ccccc12,i,.,-7.8%
Clc1ccc(-n2ncc3c(NC4CCCCCCCCCCC4)ncnc32)cc1,i,.,-2.1%
Cc1cc(C)c2[nH]c(-c3ccccc3)c(-c3ccccc3)c2c1,i,.,-4.5%
O=C(Nc1ccc(C(F)(F)F)cc1)C1CCC(CNS(=O)(=O)c2cccc3nsnc23)CC1 (configuration not stated),i,114.3*,-7.5%[57.5 µM]
Cc1ccc(N(Cc2cccs2)C(=O)COc2cccc(C)c2)cc1,?,-1.0,0.9%
CC1(CBr)C2CCC1(C)C1(OCCO1)C21OCCO1 (configuration not stated),i,.,1.8%

# Assay outcomes deposited in PubChem BioAssay by National Center for Advancing Translational Sciences (NCATS).
